# Experimental data taken from PubChem BioAssay AID1159580 (chemical genetic matrix, 2015).
# Screen size: about 5,500 compounds; about 2,000 (36%) were called active. Another 18% or so got no clear call; they are omitted. The list shows a part of the results. Unmarked numbers belong to inactive results. No stated cut-off is given here; in the data, active means normalized growth mostly below about 0.91 (no sharp cut-off); inconclusive means no clear call, values can overlap the other calls; inactive means mostly above about 0.92.
# Assay: chemical genetic growth profiling, strain panel (AID 1159580);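 further: tested at 20 µM; growth read once vehicle control cultures reached saturation at 30 °C; 1 = growth at the plate median or of vehicle wells; lower values mean less growth of the strain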
# Conditions: S. cerevisiae deletion strains, growth OD
compound,measurement,setting,value
O=C1OC(Nc2ccccc2SCc2ccccc2Cl)c2ccccc21 (stereo unspecified),normalized growth,"locus YAR019C, strain CDC15, hits give low values",0.985
same,normalized growth,"locus YBL105C, strain PKC1, hits give low values",0.977
same,normalized growth,"locus YBR135W, strain CKS1, hits give low values",0.97
same,normalized growth,"locus YBR136W, strain MEC1, hits give low values",0.973
same,normalized growth,"locus YBR160W, strain CDC28, hits give low values",0.981
same,normalized growth,"locus YDL017W, strain CDC7, hits give low values",0.989
same,normalized growth,"locus YDL028C, strain MPS1, hits give low values",0.984
same,normalized growth,"locus YDL101C, strain DUN1, hits give low values",0.971
same,normalized growth,"locus YDL108W, strain KIN28, hits give low values",0.977
same,normalized growth,"locus YDL132W, strain cdc53, hits give low values",0.962
same,normalized growth,"locus YDL214C, strain PRR2, hits give low values",0.903
same,normalized growth,"locus YDR052C, strain DBF4, hits give low values",0.989
same,normalized growth,"locus YDR054C, strain cdc34, hits give low values",0.98
same,normalized growth,"locus YDR226W, strain ADK1, hits give low values",0.965
same,normalized growth,"locus YDR477W, strain SNF1, hits give low values",0.928
same,normalized growth,"locus YER123W, strain YCK3, hits give low values",0.89
same,normalized growth,"locus YER133W, strain GLC7, hits give low values",0.897
same,normalized growth,"locus YFL009W, strain cdc4, hits give low values",0.97
same,normalized growth,"locus YFL029C, strain CAK1, hits give low values",0.971
same,normalized growth,"locus YFR003C, strain YPI1, hits give low values",0.983
same,normalized growth,"locus YFR019W, strain FAB1, hits give low values",0.886
same,normalized growth,"locus YFR028C, strain CDC14, hits give low values",0.967
same,normalized growth,"locus YGR040W, strain KSS1, hits give low values",0.899
same,normalized growth,"locus YGR052W, strain FMP48, hits give low values",0.87
same,normalized growth,"locus YGR092W, strain DBF2, hits give low values",0.855
same,normalized growth,"locus YHR030C, strain SLT2, hits give low values",0.867
same,normalized growth,"locus YHR079C, strain IRE1, hits give low values",0.905
same,normalized growth,"locus YHR082C, strain KSP1, hits give low values",0.948
same,normalized growth,"locus YHR205W, strain SCH9, hits give low values",0.798
same,normalized growth,"locus YIL147C, strain SLN1, hits give low values",0.977
same,normalized growth,"locus YJL095W, strain BCK1, hits give low values",0.814
same,normalized growth,"locus YJL128C, strain PBS2, hits give low values",0.937
same,normalized growth,"locus YJL157C, strain FAR1, hits give low values",0.905
same,normalized growth,"locus YJR016C, strain ILV3, hits give low values",0.98
same,normalized growth,"locus YJR066W, strain TOR1 (second series), hits give low values",0.846
same,normalized growth,"locus YJR066W, strain TOR1, hits give low values",0.914
same,normalized growth,"locus YKL048C, strain ELM1, hits give low values",0.963
same,normalized growth,"locus YKL067W, strain YNK1, hits give low values",0.908
same,normalized growth,"locus YKL101W, strain HSL1, hits give low values",0.907
same,normalized growth,"locus YKL193C, strain SDS22, hits give low values",0.979
same,normalized growth,"locus YKL203C, strain TOR2, hits give low values",0.93
same,normalized growth,"locus YLR113W, strain HOG1, hits give low values",0.832 (active)
same,normalized growth,"locus YLR133W, strain CKI1, hits give low values",0.899
same,normalized growth,"locus YLR403W, strain SFP1, hits give low values",0.83
same,normalized growth,"locus YML070W, strain DAK1, hits give low values",0.903
same,normalized growth,"locus YMR001C, strain CDC5, hits give low values",0.98
same,normalized growth,"locus YMR205C, strain PFK2 (second series), hits give low values",0.912
same,normalized growth,"locus YMR277W, strain FCP1, hits give low values",0.979
same,normalized growth,"locus YNL006W, strain LST8, hits give low values",0.975
same,normalized growth,"locus YNL020C, strain ARK1, hits give low values",0.916
same,normalized growth,"locus YNL161W, strain CBK1, hits give low values",0.976
same,normalized growth,"locus YNL183C, strain NPR1, hits give low values",0.909
same,normalized growth,"locus YNL207W, strain RIO2, hits give low values",0.968
same,normalized growth,"locus YNL222W, strain SSU72, hits give low values",0.974
same,normalized growth,"locus YNL307C, strain MCK1 (second series), hits give low values",0.862
same,normalized growth,"locus YOL078W, strain AVO1, hits give low values",0.97
same,normalized growth,"locus YOL136C, strain PFK27, hits give low values",0.854
same,normalized growth,"locus YOR061W, strain CKA2, hits give low values",0.888
same,normalized growth,"locus YOR119C, strain RIO1, hits give low values",0.964
same,normalized growth,"locus YOR231W, strain MKK1, hits give low values",0.895
same,normalized growth,"locus YOR329C, strain SCD5, hits give low values",0.984
same,normalized growth,"locus YPL031C, strain PHO85, hits give low values",0.912
same,normalized growth,"locus YPL153C, strain RAD53, hits give low values",0.934
same,normalized growth,"locus YPL204W, strain HRR25, hits give low values",0.882
same,normalized growth,"locus YPL209C, strain IPL1, hits give low values",0.978
same,normalized growth,"locus YPL256C, strain CLN2, hits give low values",0.953
same,normalized growth,"locus YPR025C, strain CCL1, hits give low values",0.984
same,normalized growth,"locus YPR106W, strain ISR1, hits give low values",0.976
same,normalized growth,"locus YPR111W, strain DBF20, hits give low values",0.955
same,normalized growth,"strain NNK1, hits give low values",0.971
same,normalized growth,"strain TSCII, hits give low values",0.965
